# Results from PubChem BioAssay.
# The source made the active and inactive calls. Unless noted, the rule behind the calls is not given here.
# Tests used:
# [1] = tested on: XIP peptide (Xip251-270) binding; assay: XIP fragment 251-270 binding compounds – biochemical, small-molecule microarray, fluorescence 635/667 nm, 0.1 µg/mL protein, primary screen (AID 1182); settings: fluorescent protein binding, 635 nm, higher = more signal, called active from +8 up or from −8 down
# XIP peptide (Xip251-270) = assay: compounds binding XIP fragment 251-270 – biochemical, small-molecule microarray, fluorescence 635/667 nm, 0.5 µg/mL protein, primary screen (AID 1183); settings: fluorescence 635 nm, higher = more signal
# [2] = blood-stage malaria parasite viability loss – strain 3D7, DAPI fluorescence, 100 nL, primary screen (AID 1184);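 note: parasites grown inside human red blood cells in medium with human serum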; settings: P. falciparum 3D7 growth, 3 d, higher = more signal
# [3] = biological target: Homeobox protein Hox-A13 (Mus musculus) (UniProt Q62424); assay: disruptors of Hoxa13 oligonucleotide interaction – biochemical, fluorescence polarization, labeled oligonucleotide, primary screen (AID 1185); settings: Hoxa13:DNA binding, 15 min, higher = more signal, called active from +8 up or from −8 down
# Chain of Homeobox protein Hox-A13 (Mus musculus) (Q62424 whole entry, looked up): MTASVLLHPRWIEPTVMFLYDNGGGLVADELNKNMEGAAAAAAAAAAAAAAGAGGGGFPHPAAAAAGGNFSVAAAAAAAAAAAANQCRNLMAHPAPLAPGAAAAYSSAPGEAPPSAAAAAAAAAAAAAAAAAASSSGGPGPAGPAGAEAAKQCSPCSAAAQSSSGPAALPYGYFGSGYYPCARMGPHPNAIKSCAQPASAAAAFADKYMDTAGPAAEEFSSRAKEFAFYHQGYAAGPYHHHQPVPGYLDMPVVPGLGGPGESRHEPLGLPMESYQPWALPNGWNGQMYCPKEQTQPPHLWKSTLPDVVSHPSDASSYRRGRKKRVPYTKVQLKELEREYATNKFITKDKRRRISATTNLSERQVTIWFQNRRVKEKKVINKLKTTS
# [4] = blockers of DNA damage checkpoint Chk1 activation – imaging, HeLa, hydroxyurea, phospho-Chk1 antibody, percent positive cells, primary screen (AID 1186); settings: hydroxyurea-induced phospho-Chk1 immunofluorescence imaging, higher = more signal
# [5] = blockers of DNA damage checkpoint Chk1 activation – imaging, HeLa, hydroxyurea, phospho-Chk1 nuclear intensity, primary screen (AID 1187); settings: hydroxyurea-induced phospho-Chk1 immunofluorescence imaging, higher = more signal
Structure (SMILES),composite z-score [1],composite z-score (XIP peptide (Xip251-270)),z-score [2],z-score [3],z-score [4],z-score [5]
C#CCN1[C@H](/C=C/C2CC2)[C@H](Cc2ccccc2)OC(=O)[C@@H]1Cc1ccccc1,1.42 (inactive),0.513,-0.568,-0.837 (inactive),-0.315 (inactive),-0.418 (inactive)
COC(=O)[C@]1(CCC(=O)OC(C)(C)C)N=C(c2ccc(OCCCO)cc2)O[C@@H]1c1ccccc1,1.87 (inactive),0.761,-2.31,-4.4 (inactive),-0.621 (inactive),-0.545 (inactive)
COc1ccc(NN2C(C(O)c3ccc(N(C)C)cc3)C=CC3C(=O)N(C4CCCCC4)C(=O)C32)cc1 (configuration not stated),1.02 (inactive),0.68,-0.087,-4.68 (inactive),-0.217 (inactive),-0.837 (inactive)
CCCC[C@H]1C[C@@H]1[C@@H]1N(P(=O)(c2ccccc2)c2ccccc2)C[C@@](O)(c2ccccc2)CC12CC2,-0.0646 (inactive),-0.0749,-1.22,-2.37 (inactive),0.0682 (inactive),0.228 (inactive)
COC(=O)[C@@]1(Cc2ccc(F)cc2)[C@H]2c3cc(C(=O)N(C)C)n(Cc4cc(C)n(C)n4)c3C[C@H]2CN1C(=O)c1ccccc1,0.537 (inactive),0.801,-0.358,-1.42 (inactive),0.669 (inactive),0.333 (inactive)
COc1ccc([Si](C)(C)[C@@H]2[C@@H](CCO)O[C@]3(C(=O)N(Cc4cccc(N5CCOC5=O)c4)c4ccccc43)[C@H]2C)cc1,0.473 (inactive),0.332,-2.54,-4.2 (inactive),-0.609 (inactive),-0.553 (inactive)
CC(C)(C)OC(=O)CC[C@@]1(C(=O)N2CCCCC2)N=C(c2ccc(OCCCO)cc2)O[C@@H]1c1ccccc1,0.671 (inactive),0.267,-2.03,-5.06 (inactive),-0.102 (inactive),-0.0985 (inactive)
NCCCCCCNC(=O)[C@H]1C[C@H]2C(=O)N[C@@H](Cc3ccccc3)C(=O)N2[C@H]1c1cccc(OCCO)c1,1.16 (inactive),0.834,-0.516,-3.36 (inactive),-0.182 (inactive),-0.25 (inactive)
COc1ccc([Si](C)(C)[C@@H]2[C@@H](CC(=O)N3Cc4ccccc4C[C@H]3CO)O[C@]3(C(=O)N(Cc4cccc(N5CCC5=O)c4)c4ccccc43)[C@H]2C)cc1,0.607 (inactive),0.736,-2.55,-1.51 (inactive),-0.342 (inactive),-0.0386 (inactive)
CN(C)CCCCCCNC(=O)[C@@H]1C[C@@H]2C(=O)N3CCC[C@H]3C(=O)N2[C@@H]1c1ccc(O)cc1,2.98 (inactive),0.929,0.199,0.647 (inactive),-0.849 (inactive),-0.147 (inactive)
C[C@H]1C2[C@H](Cc3ccccc3)NC(=O)[C@]23C(=O)NCC(=O)N2CCC[C@H]2C(=O)NC/C=C/CCC/C=C/C3[C@@H]2O[C@]12C (some centres not stated),-0.416 (inactive),-0.56,-1.48,-3.96 (inactive),0.0614 (inactive),0.0823 (inactive)
CCCCCN1CC=CC23O[C@@H]4C=CCOC(=O)[C@@H]4[C@H]2C(=O)N(C(C)CO)[C@@H]3C1=O (some centres not stated),0.379 (inactive),-0.0756,0.795,-4.96 (inactive),0.719 (inactive),0.149 (inactive)
COCCCNC(=O)[C@@H]1c2ccccc2C(=O)N(Cc2ccccc2OC)[C@H]1c1ccc(CO)cc1,0.694 (inactive),-0.0218,-1.99,-2.85 (inactive),-0.481 (inactive),-0.576 (inactive)
NC(=O)[C@@]1(Cc2ccccc2)N=C(c2ccc(OCCCO)cc2)O[C@H]1c1ccccc1,1.08 (inactive),-0.41,-0.689,-5.07 (inactive),-0.18 (inactive),0.135 (inactive)
C=CC1c2cc(O)c(OC)cc2CCN1Cc1cccc(OC(F)(F)F)c1 (configuration not stated),1.81 (inactive),0.918,-1.8,-4.91 (inactive),0.08 (inactive),0.362 (inactive)
CCOC(=O)C1=CC[C@@H](c2ccc(C(F)(F)F)cc2)N(S(=O)(=O)c2ccc(C)cc2)[C@H]1c1ccccc1,0.544 (inactive),0.762,-2.02,0.759 (inactive),0.0487 (inactive),-0.516 (inactive)
O=C1OCC=C[C@H]2OC34C=CCN(CCN5CCOCC5)C(=O)[C@H]3N(CCO)C(=O)[C@@H]4[C@@H]12 (some centres not stated),0.218 (inactive),0.775,0.703,-5.02 (inactive),-0.474 (inactive),-0.371 (inactive)
